# In the supplement of paper PMC12067926:
# Unmarked numbers belong to inactive results.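 Rule for the calls: active = growth AUC significantly below the DMSO wells by Dunnett test; inactive = the rest.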
# Compound: O=C(Oc1ccccc1)n1c(C(F)(F)F)nc2cc(Cl)c(Cl)cc21
# Assay: relative growth (AUC of 72 h growth curve relative to DMSO control, dAUC) (ratio); higher = more growth (less inhibition), active = hit call of the paper
# Conditions: 20 µM
# Method: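 Environmental bacterial isolates (Iceland stream sediment and Silwood Park soil) and whole stream-sediment communities were grown in LB from a 1:100 dilution with each pesticide at 20 µM (1% DMSO). A600 was read hourly for 72 h and the area under a spline-fitted growth curve (AUC) was computed. dAUC is the mean AUC of 3 biological replicates divided by the mean AUC of the DMSO controls. Significance was tested by Dunnett's test against the DMSO control.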
row,Target,relative growth
1,Community 8,0.787
2,Argrobacterium 1 (Agrobacterium sp.),0.752 (active)
3,Bacillus 1 (Bacillus foraminis),0.747
4,Aeromonas 3 (Aeromonas popoffii),0.337 (active)
5,Community 10,0.772
6,Flavobacterium 1 (Flavobacterium glaciei),0.0789 (active)
7,Arthrobacter 3 (Arthrobacter sp.),0.0715 (active)
8,Community 4,0.809
9,Prolinoborus 1 (Prolinoborus fasciculus),0.283 (active)
10,Paenibacillus 1 (Paenibacillus castaneae),0.00512 (active)
11,Pseudomonas 3 (Pseudomonas mandelii),0.765 (active)
12,Microbacterium 1 (Microbacterium arborescens),0.785 (active)
13,Community 6,0.563 (active)
14,Pseudomonas 2 (Pseudomonas vancouverensis),0.735 (active)
15,Pseudomonas 1 (Pseudomonas baetica),0.741
16,Pseudomonas 6 (Pseudomonas sp.),0.777

row,Target,relative growth
1,Rhizobium 1 (Rhizobium herbae),0.0292 (active)
2,Arthrobacter 2 (Arthrobacter humicola),0.00975 (active)
3,Community 9,0.363 (active)
4,Flavobacterium 2 (Flavobacterium succinicans),0.0416 (active)
5,Pseudomonas 5 (Pseudomonas baetica),0.765 (active)
6,Community 7,1.01
7,Sphingomonas 2 (Sphingomonas sp.),0.0208 (active)
8,Oryzobacter 1 (Oryzobacter terrae),0.00822 (active)
9,Hymenobacter 1 (Hymenobacter glaciei),0.165 (active)
10,Arthrobacter 1 (Arthrobacter humicola),0.211 (active)
11,Aeromonas 1 (Aeromonas sp. AE235),0.32 (active)
12,Neobacillus 1 (Neobacillus soli),0.826
13,Aeromonas 2 (Aeromonas sobria),0.0369 (active)
14,Pseudomonas 4 (Pseudomonas peli),0.336 (active)
15,Serratia 1 (Serratia sp. 2015-2462-01),0.366 (active)
16,Carnobacterium 1 (Carnobacterium gallinarum),0.0839 (active)
